Data: paper PMC4336329 (PLoS ONE, 2015)
Out of some 310,000 compounds screened, about 14,000 (4.5%) showed an effect of 50% or more. The effect is printed as a negative number. The sample as a whole holds a higher share of strong results than the screen did.

The compounds below were run against human ether-à-go-go-related gene (hERG) potassium channel (human, UniProt Q12809) (assay: primary screen, population patch clamp on CHO cells stably expressing hERG; higher = less effect of the substance).
human ether-à-go-go-related gene (hERG) potassium channel, sequence (Q12809 whole entry, looked up): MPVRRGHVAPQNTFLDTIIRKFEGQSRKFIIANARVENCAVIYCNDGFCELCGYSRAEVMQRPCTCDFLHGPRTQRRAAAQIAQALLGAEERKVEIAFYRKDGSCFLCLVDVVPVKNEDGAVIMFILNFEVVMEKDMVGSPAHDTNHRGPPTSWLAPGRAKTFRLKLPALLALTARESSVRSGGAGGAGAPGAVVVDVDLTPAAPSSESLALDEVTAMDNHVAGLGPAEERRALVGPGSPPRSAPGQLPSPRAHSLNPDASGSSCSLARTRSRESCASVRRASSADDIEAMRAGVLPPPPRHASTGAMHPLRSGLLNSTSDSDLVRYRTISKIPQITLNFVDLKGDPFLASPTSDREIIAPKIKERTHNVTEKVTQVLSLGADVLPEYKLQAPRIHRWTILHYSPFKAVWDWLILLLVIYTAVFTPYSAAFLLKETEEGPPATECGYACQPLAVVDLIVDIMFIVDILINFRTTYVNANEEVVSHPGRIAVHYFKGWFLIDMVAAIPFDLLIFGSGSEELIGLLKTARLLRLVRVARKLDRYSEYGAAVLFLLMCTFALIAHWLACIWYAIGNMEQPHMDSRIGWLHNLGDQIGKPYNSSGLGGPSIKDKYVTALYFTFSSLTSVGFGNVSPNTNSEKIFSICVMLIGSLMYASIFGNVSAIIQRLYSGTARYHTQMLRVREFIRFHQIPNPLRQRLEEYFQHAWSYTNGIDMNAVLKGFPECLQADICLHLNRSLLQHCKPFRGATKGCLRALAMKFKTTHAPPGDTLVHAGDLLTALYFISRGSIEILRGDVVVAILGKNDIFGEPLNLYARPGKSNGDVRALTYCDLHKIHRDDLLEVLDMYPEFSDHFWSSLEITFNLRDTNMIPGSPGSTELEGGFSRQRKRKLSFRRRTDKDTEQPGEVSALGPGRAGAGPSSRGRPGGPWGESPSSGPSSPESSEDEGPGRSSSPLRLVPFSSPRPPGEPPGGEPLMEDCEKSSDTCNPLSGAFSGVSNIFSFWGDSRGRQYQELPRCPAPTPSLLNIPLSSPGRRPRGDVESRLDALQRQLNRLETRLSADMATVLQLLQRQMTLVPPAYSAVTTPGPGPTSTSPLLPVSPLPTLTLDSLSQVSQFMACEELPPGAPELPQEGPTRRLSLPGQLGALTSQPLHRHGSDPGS
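Further: peak tail current of the secondary pulse compared with the same well before compound.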

Going from `CCc1ccccc1NC(=O)CN1CCN(CC(=O)Nc2cc(C)ccc2OC)CC1` to `COc1ccc(C)cc1NC(=O)CN1CCN(C/C=C/c2ccccc2)CC1`, the “hERG current change (%, negative = inhibition) at 10uM” value falls from -28.4% to -78.3%.

Compared with `COc1ccc(C)cc1NC(=O)CCN1CCN(C/C=C/c2ccccc2)CC1`, `COc1ccc(C)cc1NC(=O)CCN1CCN(c2ccccc2)CC1` is higher in “hERG current change (%, negative = inhibition) at 10uM” value: -77.1% for the first, -10.3% for the second.

First: COc1ccc(C)cc1NC(=O)CN1CCN(c2ccccn2)CC1
Second: COc1ccc(C)cc1NC(=O)CCN1CCCC1
The “hERG current change (%, negative = inhibition) at 10uM” value of the first is lower: -11.7% for the first, 2.36% for the second.

Going from `Cc1ccc(S(=O)(=O)c2nnn3c2nc(N2CCOCC2)c2ccccc23)c(C)c1` to `O=c1[nH]c2ccc(Br)cc2c(-c2ccccc2)c1N1CCOCC1`, the “hERG current change (%, negative = inhibition) at 10uM” value rises from -31.3% to 7.5%.

First: COCc1nnc(NC(=O)c2cc(C(=O)OC)cc([N+](=O)[O-])c2)s1
Second: CCOc1ccc(C(=O)NC(=S)Nc2ncccc2C)cc1[N+](=O)[O-]
The “hERG current change (%, negative = inhibition) at 10uM” value of the first is higher: -2.76% for the first, -67.6% for the second.

Compared with `O=C(Cc1ncc(C(F)(F)F)cc1Cl)NCc1cccnc1`, `COc1ccc(C(=O)NC(=S)NCc2cccnc2)cc1Cl` is lower in “hERG current change (%, negative = inhibition) at 10uM” value: 17.1% for the first, -1.7% for the second.

Going from `COc1ccc(CC(=O)OCC(=O)Nc2ccc(OC(F)F)cc2)cc1OC` to `COc1ccc(C(=O)NC(=S)NCc2cccnc2)cc1OC`, the “hERG current change (%, negative = inhibition) at 10uM” value falls from -19.7% to -57.3%.

First: Cc1cc(C)n(CC(C)NC(=O)c2cc(COc3c(F)cccc3F)on2)n1 (stereo not drawn)
Second: COc1cccc(NC(=O)CN(C)C(=O)c2cc(C)oc2C)c1
The “hERG current change (%, negative = inhibition) at 10uM” value of the first is lower: 1.49% for the first, 6.56% for the second.

First: COc1cccc(C2=NOC(C(=O)NCc3cccnc3)C2)c1 (stereo not drawn)
Second: COc1ccc(OC)c(C2=NOC(C(=O)NCc3cccnc3)C2)c1 (stereo not drawn)
The “hERG current change (%, negative = inhibition) at 10uM” value of the first is higher: 35.6% for the first, -62% for the second.

Going from `COc1cc(OC)c(C2=NOC(C(=O)NCc3cccnc3)C2)cc1Cl` (stereo not drawn) to `COc1ccc(C(=O)NC(=S)NCc2cccnc2)cc1Br`, the “hERG current change (%, negative = inhibition) at 10uM” value falls from 13% to -23.9%.

Compared with `CCOc1ccc(C(=O)NC(=S)NCc2cccnc2)cc1[N+](=O)[O-]`, `COc1ccc(C(=O)NC(=S)NCc2cccnc2)cc1[N+](=O)[O-]` is lower in “hERG current change (%, negative = inhibition) at 10uM” value: -2.86% for the first, -12.3% for the second.

First: CCOc1ccc(C(=O)NCc2cccnc2)cc1[N+](=O)[O-]
Second: CCOc1ccc(C(=O)NC(=S)Nc2cccnc2)cc1[N+](=O)[O-]
The “hERG current change (%, negative = inhibition) at 10uM” value of the first is lower: -76% for the first, -16.1% for the second.

Going from `CCOc1ccc(C(=O)NC(=S)Nc2ccccn2)cc1[N+](=O)[O-]` to `COc1cccc(C(=O)NCc2cccnc2)c1`, the “hERG current change (%, negative = inhibition) at 10uM” value rises from -2.48% to 1.54%.

Going from `NC(=O)CSc1oc(-c2ccc(F)cc2)nc1S(=O)(=O)c1ccccc1` to `CC(CNS(=O)(=O)c1ccc2c(c1)CC(=O)N2C)c1ccccc1` (stereo not drawn), the “hERG current change (%, negative = inhibition) at 10uM” value falls from -8.24% to -12.3%.

Compared with `Cc1ccc(S(=O)(=O)C(C#N)c2nc3ccccc3nc2OC(C)C)cc1` (stereo not drawn), `O=c1[nH]nc(Cc2ccc([N+](=O)[O-])cc2)c2ccccc12` is lower in “hERG current change (%, negative = inhibition) at 10uM” value: -5.65% for the first, -70.2% for the second.

Compared with `CN(CC(=O)Nc1ccc(F)cc1)C(=O)COC(=O)C1=COCCO1`, `CN(C)S(=O)(=O)c1ccc(NC(=O)CN2CCOCC2)cc1` is higher in “hERG current change (%, negative = inhibition) at 10uM” value: -20% for the first, 9.72% for the second.

Going from `CCCCOC(=O)C1=C(C)Nc2ncnn2C1c1ccc(OC)c(OC)c1OC` (stereo not drawn) to `COc1cc(NC(=O)Cn2cnc3c(nc4n3CCCCC4)c2=O)cc(OC)c1OC`, the “hERG current change (%, negative = inhibition) at 10uM” value rises from -18.3% to 22.8%.

Compared with `CCOC(=O)Cc1csc(NC(=O)c2ccc3c(c2)OCO3)n1`, `Cc1cc2cc(CNC(=O)c3ccc4c(c3)OCO4)ccc2[nH]1` is higher in “hERG current change (%, negative = inhibition) at 10uM” value: -22.8% for the first, -1.85% for the second.

Compared with `Cc1nn(C(=O)CN2C(=O)c3ccccc3C2=O)c(C)c1Br`, `CCN(CC)C(=O)c1ccc2c(c1[N+](=O)[O-])C(=O)c1ccccc1C2=O` is higher in “hERG current change (%, negative = inhibition) at 10uM” value: 5.28% for the first, 6.69% for the second.

Compared with `CCOC(=O)[C@H]1[C@H]2COc3ccc(Cl)cc3[C@@H]2N2C(=O)CN(Cc3ccc(Cl)cc3)C(=O)[C@@]12C`, `Cc1ccc(NC(=O)Nc2cc(Cl)ccc2C2COC(=O)C2=N)cc1` (stereo not drawn) is higher in “hERG current change (%, negative = inhibition) at 10uM” value: 2.8% for the first, 27.9% for the second.

Going from `Cn1c(N)c(S(=O)(=O)N2CCCC2)c(=O)n(C)c1=O` to `Cc1c(S(=O)(=O)NCCc2ccccc2)c(=O)n(C)c(=O)n1C`, the “hERG current change (%, negative = inhibition) at 10uM” value falls from 26.2% to -1.25%.

Going from `O=C(O)C(F)(F)F.c1cn2c(NC3CCCCC3)c(-c3ccc(SC4CCCCC4)cc3)nc2cn1` to `COc1ccc(CN2CCNC(=O)C2CC(=O)NC2CCCCCCC2)cc1C` (stereo not drawn), the “hERG current change (%, negative = inhibition) at 10uM” value rises from 9.49% to 15.8%.

Compared with `O=C(CSc1ccc(F)cc1)N1CCOCC1`, `Cc1ccc(NC(=O)CN2CCOCC2)cc1` is lower in “hERG current change (%, negative = inhibition) at 10uM” value: 16.2% for the first, 14.1% for the second.

First: O=C(N/N=C/c1cccnc1)c1cc(Br)ccc1O
Second: Cn1c(O)c(N=NC(=O)CNC(=O)c2cccnc2)c2ccccc21
The “hERG current change (%, negative = inhibition) at 10uM” value of the first is higher: 30.5% for the first, 15.1% for the second.

First: Cc1ccc(-n2c(=O)cc(N3CC(C)CC(C)C3)[nH]c2=O)cc1 (stereo not drawn)
Second: Cc1ccc2[nH]c(-c3ccccc3)c(CN3CCCC3)c(=O)c2c1
The “hERG current change (%, negative = inhibition) at 10uM” value of the first is higher: 23.7% for the first, -12.2% for the second.

Compared with `COc1ccccc1NC(=O)Cn1cnc2c(nc3n2CCCCC3)c1=O`, `O=C(Cn1cnc2c(nc3n2CCCCC3)c1=O)Nc1cccc(C(F)(F)F)c1` is lower in “hERG current change (%, negative = inhibition) at 10uM” value: -11.4% for the first, -52.3% for the second.

Compared with `CC(C)c1nc(CN(C)C(=O)N[C@H](C(=O)N[C@@H](Cc2ccccc2)C[C@H](O)[C@H](Cc2ccccc2)NC(=O)OCc2cncs2)C(C)C)cs1`, `O=C1CSC(c2cn(-c3ccccc3)nc2-c2cc3ccccc3oc2=O)N1Cc1ccccc1` (stereo not drawn) is higher in “hERG current change (%, negative = inhibition) at 10uM” value: -24.5% for the first, 5.85% for the second.

First: C#CCOCCOCCOCCNc1nc(N2CCOCC2)nc(N2CCN(C(=O)[C@H]([C@@H](C)CC)n3cc(CCC[NH+]=C(N)N)nn3)CC2)n1.[Cl-]
Second: Nc1nc(N2CCCCC2)nc(N2CCCCC2)n1
The “hERG current change (%, negative = inhibition) at 10uM” value of the first is higher: -0.117% for the first, -78.2% for the second.

Compared with `COc1cccc(-n2c(SCC(N)=O)nnc2-c2ccncc2)c1`, `CC(=O)c1c(N2CCN(c3ccccn3)CC2)nc(=S)n(-c2ccccc2)c1C` is lower in “hERG current change (%, negative = inhibition) at 10uM” value: 16% for the first, -32.3% for the second.

Compared with `O=c1[nH]nc(Cc2ccccc2)c2ccccc12`, `O=c1[nH]nc(Cc2ccc(Cl)cc2)c2ccccc12` is higher in “hERG current change (%, negative = inhibition) at 10uM” value: 4.16% for the first, 8.04% for the second.

Compared with `CN(C)CCNC(=O)c1cc(Br)ccc1Cl`, `Cc1[nH]c2ccc(Br)cc2c(=O)c1CN1CCOCC1` is lower in “hERG current change (%, negative = inhibition) at 10uM” value: 3.14% for the first, -27.2% for the second.

First: Cc1ccc(CN2CCN(/N=C/c3cccs3)CC2)cc1
Second: Cc1ccc(CN2CCC(c3cc(-c4cccs4)n[nH]3)CC2)cc1
The “hERG current change (%, negative = inhibition) at 10uM” value of the first is higher: -38% for the first, -82.1% for the second.

Going from `CC(C)(C)OC(=O)N1CCC(c2cc(-c3cccs3)n[nH]2)CC1` to `CCOC(=O)CN1CCC(c2cc(-c3ccc(Cl)cc3)n[nH]2)CC1`, the “hERG current change (%, negative = inhibition) at 10uM” value falls from -1.2% to -12.5%.

First: Cc1ccc(CN2CCC(c3cc(-c4ccc(Cl)cc4)n[nH]3)CC2)cc1
Second: Clc1ccc(-c2cc(C3CCNCC3)[nH]n2)cc1
The “hERG current change (%, negative = inhibition) at 10uM” value of the first is lower: -78.8% for the first, -3.21% for the second.

First: O=C(O)c1ccc(NC(=O)c2cccc(C(=O)Nc3ccc(C(=O)O)cc3)c2)cc1
Second: Cc1ccc2[nH]c(=O)c(CC(=O)O)c(-c3ccccc3)c2c1
The “hERG current change (%, negative = inhibition) at 10uM” value of the first is lower: 7.31% for the first, 17.7% for the second.

First: Cc1nn(C2CCOC(C)(C)C2)c2c1C(c1ccc(OC(C)C)cc1)SCC(=O)N2 (stereo not drawn)
Second: COc1ccc(CN2CCNC(=O)C2CC(=O)NCCCC2CCCC2)c(C)c1C (stereo not drawn)
The “hERG current change (%, negative = inhibition) at 10uM” value of the first is lower: -15.5% for the first, 5.39% for the second.

Compared with `Nc1nc(N2CCCCC2)nc(N(c2ccccc2)c2ccccc2)n1`, `Cc1ccc2[nH]c(=O)c(CN3CCCCC3)c(-c3ccccc3)c2c1` is lower in “hERG current change (%, negative = inhibition) at 10uM” value: 17.1% for the first, -53.6% for the second.

Going from `C1CCN(c2nc(N3CCCCC3)nc(N3CCNCC3)n2)CC1` to `O=C(C1CCN(S(=O)(=O)N2CCOCC2)CC1)N1CCOCC1`, the “hERG current change (%, negative = inhibition) at 10uM” value rises from -7.81% to -6.69%.

Going from `CCCN(CCC)S(=O)(=O)c1ccc(NC(=O)C2CCCO2)cc1` (stereo not drawn) to `CCN(CC)S(=O)(=O)c1ccc(NC(=O)C2CCCO2)cc1` (stereo not drawn), the “hERG current change (%, negative = inhibition) at 10uM” value rises from -64.4% to 6.96%.

Compared with `CCCCN(CCCC)S(=O)(=O)c1ccc(NC(=O)CN2CCOCC2)cc1`, `CCCCNS(=O)(=O)c1ccc(NC(=O)C2CCCO2)cc1` (stereo not drawn) is higher in “hERG current change (%, negative = inhibition) at 10uM” value: -53.6% for the first, -8.88% for the second.

First: CC12CCC(C(=O)N(CC(O)CN3CCN(Cc4ccccc4)CC3)C1=O)C2(C)C.Cl (stereo not drawn)
Second: O=C(C1CCC(=O)N1Cc1ccccc1Cl)N1CCC2(CC1)OCCO2 (stereo not drawn)
The “hERG current change (%, negative = inhibition) at 10uM” value of the first is higher: -6.03% for the first, -29.7% for the second.

First: Cc1[nH]c2ccc(Br)cc2c(=O)c1CN1CCCCCC1
Second: CCc1ccc2[nH]c(C)c(CN3CCCCCC3)c(=O)c2c1
The “hERG current change (%, negative = inhibition) at 10uM” value of the first is lower: -64.3% for the first, -46.9% for the second.

First: O=c1[nH]c2ccc(Br)cc2c(-c2ccccc2)c1CN1CCOCC1
Second: O=c1[nH]c2ccc(Cl)cc2c(-c2ccccc2)c1CN1CCOCC1
The “hERG current change (%, negative = inhibition) at 10uM” value of the first is lower: -65.7% for the first, -14.7% for the second.

First: CC(C)(C)c1cc(=O)[nH]c(SCc2ccccc2)n1
Second: CCOC(=O)c1c(O)c2ccccc2n(C)c1=O
The “hERG current change (%, negative = inhibition) at 10uM” value of the first is lower: 17.3% for the first, 27.7% for the second.

Going from `OCC1CO1` (stereo not drawn) to `CCOc1ccc(NC(=O)CSc2n[nH]c(N)n2)c([N+](=O)[O-])c1`, the “hERG current change (%, negative = inhibition) at 10uM” value falls from 15.8% to -6.62%.
